According to PubChem BioAssay AID2517 (National Center for Advancing Translational Sciences (NCATS), 2010):
Where “and” joins values, the source holds several entries; their conditions need not be identical. Equal values may be shown once. In all, about 350,000 compounds went through this assay and about 1,200 (0.34%) were called active. Entries that show only a call come without a potency. Not shown: some 3% with an inconclusive outcome. Calls follow the shape of the dose curve; as a rule, active = well fitted inhibition curve with a large enough effect; inconclusive = small, poorly fitted or top-dose-only effect; inactive = no such curve, though single readings can be large or run the other way. Only a selection was taken, and actives are over-represented in it overall. The source holds several records for some structures; these can differ, active in one and inactive in another.
Also: nearly all actives have a fitted effect of over 55% in size.
Potency is read from the fitted curve at half-maximal effect.

Each molecule was assayed against DNA repair nuclease/redox regulator APEX1 (Homo sapiens) (UniProt P27695) (assay: qHTS Assay for Inhibitors of the Human Apurinic/apyrimidinic Endonuclease 1 (APE1)). Details: recombinant APE1, TAMRA/BHQ-2 abasic DNA cleavage fluorescence; series mostly up to 65.8 µM.
Sequence of DNA repair nuclease/redox regulator APEX1 (Homo sapiens) (P27695 whole entry, looked up): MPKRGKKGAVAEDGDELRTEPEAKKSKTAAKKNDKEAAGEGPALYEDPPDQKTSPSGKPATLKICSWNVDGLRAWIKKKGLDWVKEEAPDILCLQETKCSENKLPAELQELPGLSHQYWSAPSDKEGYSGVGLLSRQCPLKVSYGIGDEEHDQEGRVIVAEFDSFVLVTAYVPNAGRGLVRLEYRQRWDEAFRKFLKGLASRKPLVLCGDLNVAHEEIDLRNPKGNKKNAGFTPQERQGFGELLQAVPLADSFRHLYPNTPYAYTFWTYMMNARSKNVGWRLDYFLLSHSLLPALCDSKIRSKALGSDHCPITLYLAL
Source text: The apurinic/apyrimidinic endonuclease APE1 is the primary mammalian enzyme responsible for the removal of abasic (or AP) sites in DNA and functions centrally in the base excision DNA repair (BER) pathway. […] Thus, targeting APE1 could improve the efficacy of current treatment paradigms by promoting selective sensitization or protection of diseased and normal cells, respectively.
Inhibition of APE1 activity was screened by utilizing double-stranded short substrate containing tetrahydrofuran (THF) abasic site labeled with rhodamine-type fluorophore (TAMRA) at the 5'-end and with non-fluorescent Black Hole Quencher-2 (BHQ-2) at the opposing 3'-end. An increase in the fluorescence intensity due to incision of the abasic site by APE1 was used to measure the enzyme activity.
NIH Chemical Genomics Center [NCGC]
NIH Molecular Libraries Probe Centers Network [MLPCN]
Assay Provider: David M. Wilson, III, National Institute on Aging, NIH
Three uL of enzyme solution (0.75 nM APE1 final concentration) was dispensed to 1536-well Greiner black solid bottom plates. […] The plates were incubated for 15 min at room temperature, and then 1 uL of substrate solution (50 nM final concentration of TAMRA/BHQ-2) was added to start the reaction. The plates were immediately transferred into ViewLux High-throughput CCD imager (Perkin-Elmer) in order to measure the reaction progress in kinetic mode (three reads every 60 seconds) using 525 nm excitation and 598 nm emission fluorescence protocol. The fluorescence intensity difference between the third and the first time points was used to compute reaction progress. Results were normalized to buffer only columns and NSC13755 positive controls and negative control DMSO treated wells.
O=c1cc(-c2ccc(O)cc2)oc2c([C@@H]3O[C@H](CO)[C@@H](O)[C@H](O)[C@H]3O)c(O)cc(O)c12 was tested, and the Potency was 8.91 µM (active).
For CCCCCCCCCCCCN=C(N)N, the Potency was “inactive”.
With O=C(OCC1O[C@@H](OC(=O)c2cc(O)c(O)c(O)c2)[C@@H](OC(=O)c2cc(O)c(O)c(O)c2)[C@@H](OC(=O)c2cc(O)c(O)c(O)c2)[C@@H]1OC(=O)c1cc(O)c(O)c(O)c1)c1cc(O)c(O)c(O)c1 (stereo not given in full) the Potency was 0.0112 µM (active).
CN(C)C1C(=O)C(C(N)=O)=C(O)[C@@]2(O)C(=O)C3=C(O)c4c(O)cccc4[C@@](C)(O)C3C[C@@H]12 (stereo not given in full) was tested, and the Potency was “inactive”.
For CCOc1cc(N2CCOCC2)c(OCC)cc1NC(=O)C1=NN(c2cccc(C)c2)C(=O)CC1, the Potency was “inactive”.
In the case of C=CC#N, the Potency was “inactive”.
Cc1c(C(=O)O)cccc1-n1c(C)cc(/C=C2\C(=O)NC(=O)N(c3ccc4c(c3)OCO4)C2=O)c1C was tested, and the Potency was 14.1 µM (active).
For CC(C)(C)C(O)(CCc1ccc(Cl)cc1)Cn1cncn1 (stereo not given), the Potency was “inactive”.
COc1ccc(N2C(=O)/C(=C/c3ccco3)C(=O)NC2=S)cc1 was tested, and the Potency was 0.67 µM (active).
With Cc1ccnc(-n2c(C)cc(/C=C3\C(=O)NC(=S)N(C)C3=O)c2C)c1 the Potency was “inactive”.
For C[C@]12CC[C@@H]3C(=CCc4cc(O)ccc43)[C@@H]1CCC2=O, the Potency was “inactive”.
For CC(C)Nc1nc(Cl)nc(NC(C)C)n1, the Potency was “inactive and 22.4 µM (active)”.
CCC12CCN(CCc3ccccc3)CC1Oc1c(O)cccc12 (stereo not given) was tested, and the Potency was “inactive”.
In the case of Cc1nc(SCC(=O)NC2CCCC2)[nH]c(=O)c1C, the activity change, negative = inhibition was 63.8% [at 12.4 µM] (inactive).
With CC(C)CC(C)Nc1ccc(Nc2ccccc2)cc1 (stereo not given) the Potency was “inactive”.
NCCCCC(N)C(=O)O (stereo not given) was tested, and the Potency was “inactive”.
For CC[N+](C)(CC)CCC[n+]1c(-c2ccccc2)c2cc(N)ccc2c2ccc(N)cc21, the Potency was 2.12 µM (active).
In the case of Clc1ccccc1, the Potency was “inactive”.
With ClCCBr the Potency was “inactive”.
CC(Cl)Cl was tested, and the Potency was “inactive”.
For CCc1ccc(C2C(C#N)=C(N)Oc3n[nH]c(CC(=O)OC)c32)cc1 (stereo not given), the Potency was “inactive”.
With CCN(CC)c1nc(C)cc(OP(=S)(OC)OC)n1 the Potency was “inactive”.
For C[C@H]1C/C=C/[C@@H]2[C@@H]3O[C@]3(C)[C@@H](C)[C@H]3[C@H](Cc4ccccc4)NC(=O)[C@]32OC(=O)O/C=C/[C@](C)(O)C1=O, the Potency was “inactive”.
For CC(C)(c1ccccc1)c1ccc(O)cc1, the Potency was “inactive”.
ClC(Cl)=C(Cl)C(Cl)=C(Cl)Cl was tested, and the Potency was “inactive”.
C=CCOC(=O)c1ccccc1C(=O)OCC=C was tested, and the Potency was “inactive”.
For CC(CCn1cccn1)NC(=O)CCc1nnc(CCc2ccccc2)o1 (stereo not given), the Potency was “inactive”.
For Cc1cc(-c2n[nH]c(=S)n2-c2ccc(C)c(C)c2)no1, the Potency was “inactive”.
With CC(=O)[O][Sn]([c]1ccccc1)([c]1ccccc1)[c]1ccccc1 the Potency was “inactive”.
CC(C)COC(=O)n1c(=O)oc2ccc(S(=O)(=O)N3CCCCC3)cc21 was tested, and the Potency was “inactive”.
In the case of N#CCCCl, the Potency was “inactive”.
N#CC(C#N)=Cc1cc(O)c(O)c([N+](=O)[O-])c1 was tested, and the Potency was 5.62 µM (active).
For CC(=O)c1ccc(-c2ccc(Cn3c(C)nc4cc(N)c(C)nc43)cc2)cc1, the Potency was “inactive”.
With CCCCC#N the Potency was “inactive”.
For N#Cc1cc(Br)c(O)c(Br)c1, the Potency was “inactive”.
